Shown are actives, neighbours in structure and some others; about 18% of the full set was active somewhere.
LDHA block: qHTS assay for inhibitors of human lactate dehydrogenase | L-lactate dehydrogenase A chain (Homo sapiens), P00338 | purified LDHA, NADH/diaphorase-resazurin fluorescence; hits give low values | activity change, % (values are at about 110 or 230 µM) | 0.15% of 480,000 active; in the data active = activity change below about -30%; inconclusive = mostly about -25% to -30%
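Human LDH5 at 2 nM final in Tris HCl pH 7.4 with 0.06 mM NADH and 0.2 mM pyruvate, reacted 5 minutes at room temperature. Remaining NADH coupled via diaphorase/resazurin; resorufin fluorescence read at 0 and 20 minutes, normalized to enzyme-free and DMSO wells.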
RORgamma inh: qHTS for inhibitors of ROR gamma transcriptional activity; Nuclear receptor ROR-gamma (Mus musculus), P51450; Drosophila S2 Gal4-RORgamma UAS-luciferase reporter, 20 h; Potency, µM (series often up to 53.6 µM), most hits filed as inhibitors; 5.4% of 310,000 active; AID 2551, 2010; also: nearly all actives have a fitted effect of over 60% in size
Target sequence (P51450 whole entry, looked up, the tested form may be a part): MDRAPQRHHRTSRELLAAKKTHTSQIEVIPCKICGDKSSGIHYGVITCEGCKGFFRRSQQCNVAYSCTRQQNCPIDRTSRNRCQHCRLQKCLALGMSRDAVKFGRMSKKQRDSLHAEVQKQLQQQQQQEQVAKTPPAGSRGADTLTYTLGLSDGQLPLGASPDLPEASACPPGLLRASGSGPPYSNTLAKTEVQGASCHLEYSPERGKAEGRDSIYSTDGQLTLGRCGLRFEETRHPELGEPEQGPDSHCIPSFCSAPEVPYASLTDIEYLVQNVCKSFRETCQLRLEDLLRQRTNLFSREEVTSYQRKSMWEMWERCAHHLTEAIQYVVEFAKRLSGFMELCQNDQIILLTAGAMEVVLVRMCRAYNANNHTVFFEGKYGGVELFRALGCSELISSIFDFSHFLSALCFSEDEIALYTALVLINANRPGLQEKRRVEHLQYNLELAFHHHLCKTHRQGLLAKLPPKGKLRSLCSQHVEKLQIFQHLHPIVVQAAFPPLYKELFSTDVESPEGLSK
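Stable Schneider cell line, Gal4 DNA-binding domain fused to ROR gamma, UAS-luciferase. Cmpd 1 hr RT → CuSO4 700 uM final → 20 hr RT → luciferase reagent 10 min → luminescence.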
DT40 TDP1 no CPT: qHTS for Inhibitors of human tyrosyl-DNA phosphodiesterase 1 (TDP1): qHTS in cells in absence of CPT | DT40 Tdp1-/- hTDP1 cells, no CPT, ATP luminescence, 48 h | Potency, µM (series often up to 46.2 µM), actives largely listed as inhibitors | 15% of 420,000 active; also: nearly all actives have a fitted effect of over 55% in size
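Cells were dispensed at 400 per well, compounds added by pin tool, plates incubated ≥48 hr at 37 °C, then CellTiter-Glo added for 30 min at room temperature before luminescence reading. Line: DT40 Tdp1-/- complemented with hTDP1; camptothecin omitted.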
IL1B secr inh: qHTS for Inhibitors of Inflammasome Signaling: IL-1-beta AlphaLISA Primary Screen; activity change, % at 57.5 µM; THP-1 LPS/ATP IL-1B secretion, AlphaLISA, 16 h; hits give low values; 4.7% of 360,000 active; in the data active = activity change below about -50%; inconclusive = mostly about -30% to -49%
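Secreted IL-1B measured by AlphaLISA bead assay after 16 h compound exposure of THP-1 cells; compounds (final up to 57.5 uM) added 1 h before LPS (250 ng/mL) and ATP (1.25 mM) stimulation; lower signal means less secretion.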
VP16 counter: VP16 counterscreen qHTS for inhibitors of ROR gamma transcriptional activity. 3.5% of 310,000 active. Potency, µM (top dose mostly 53.6 µM), most hits filed as inhibitors. Drosophila S2 Gal4-VP16 UAS-luciferase, luminescence, 20 h;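 also: Gal4-VP16 expression switched on by copper sulfate through the metallothionein promoter; nearly all actives have a fitted effect of over 50% in size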
TDP1 cell CPT: qHTS for Inhibitors of human tyrosyl-DNA phosphodiesterase 1 (TDP1): qHTS in cells in presence of CPT; AID 686979, 2013; 12% of 420,000 active; Potency, µM (highest dose often 46.2 µM), most hits filed as inhibitors; chicken DT40 Tdp1-/-;hTDP1 cells + 20 nM CPT, ATP luminescence, 48 h; also: nearly all actives have a fitted effect of over 55% in size
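Chicken DT40 Tdp1-/- cells stably complemented with human TDP1 were seeded at 400 cells/well in medium containing 20 nM camptothecin, exposed to pin-transferred compounds, and grown at 37 °C for at least 48 hr. Viability was read as ATP luminescence.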
Of the large screens only hits and unclear results are named; the others gave an inactive call. Unless noted, calls follow the shape of the dose curve; as a rule, active = well fitted curve in the direction sought with a large enough effect; inconclusive = small, poorly fitted or top-dose-only effect, or another doubt; inactive = no such curve, though single readings can be large; an effect the other way counts as inactive or inconclusive.

Cc1nnc(N2CCN(C(=O)Nc3cc(F)ccc3F)CC2)c2nn(-c3ccc(Cl)cc3)c(C)c12	DT40 TDP1 no CPT 20.6µM, TDP1 cell CPT 20.6µM (no result: RORgamma inh, IL1B secr inh, VP16 counter)
Cc1cccc(NC(=O)CS(=O)(=O)c2cn(CC(=O)N3CCOCC3)c3ccccc23)c1	DT40 TDP1 no CPT 2.31µM, TDP1 cell CPT 0.517µM
Cc1nnc(N2CCC(C(=O)NC3CCC(C)CC3)CC2)c2nn(-c3ccc(Cl)cc3)c(C)c12 (stereo not drawn)	none
Cc1cccc(/C=C(/C#N)c2nc3ccccc3[nH]2)c1	none (no result: RORgamma inh, DT40 TDP1 no CPT, IL1B secr inh, VP16 counter, TDP1 cell CPT)
COc1ccc(C(=O)O/N=C(\N)c2cccc(C)c2)cc1OC	RORgamma inh 1µM, IL1B secr inh inconclusive, VP16 counter inconclusive, TDP1 cell CPT inconclusive
Cc1oc(-c2cccc(Cl)c2)nc1CN1CCC(C(=O)N2CCN(c3ccccc3F)CC2)CC1	DT40 TDP1 no CPT 18.4µM, IL1B secr inh -56.2, TDP1 cell CPT 18.4µM
CCOc1cc(/C=C(/C#N)c2nc3ccccc3[nH]2)ccc1OC	none (no result: RORgamma inh, DT40 TDP1 no CPT, IL1B secr inh, VP16 counter, TDP1 cell CPT)
Cc1cc(C(=O)CN2c3cccc4cccc(c34)S2(=O)=O)c(C)n1C	DT40 TDP1 no CPT 3.26µM, TDP1 cell CPT 4.61µM (no result: RORgamma inh, VP16 counter)
CCOc1ccc2nc(NC(=O)c3nc(SCc4ccccc4C)ncc3Cl)sc2c1	DT40 TDP1 no CPT 2.9µM, TDP1 cell CPT 13µM (no result: RORgamma inh, IL1B secr inh, VP16 counter)
CCOc1ccc(N=Nc2c(=O)[nH]n3c(=O)cc(C)[nH]c23)cc1	DT40 TDP1 no CPT inconclusive, TDP1 cell CPT 21µM
COc1cccc(NC(=O)Nc2cc(C(=O)NCc3cccc(F)c3)ccc2N2CCOCC2)c1	none (no result: RORgamma inh, DT40 TDP1 no CPT, IL1B secr inh, VP16 counter, TDP1 cell CPT)
Cc1cc(C)cc(NC(=O)C(c2ccccc2)n2cnc3c2c(=O)n(C)c(=O)n3C)c1 (stereo not drawn)	none (no result: RORgamma inh, DT40 TDP1 no CPT, IL1B secr inh, VP16 counter, TDP1 cell CPT)
Cc1ccccc1CSc1nnc(-c2ccco2)n1Cc1ccco1	DT40 TDP1 no CPT inconclusive, VP16 counter inconclusive, TDP1 cell CPT inconclusive
CCSc1ccccc1C(=O)NC(C)(C)C	none (no result: RORgamma inh, DT40 TDP1 no CPT, IL1B secr inh, VP16 counter, TDP1 cell CPT)
NNC(=S)Nc1ccc(C(F)(F)F)cc1Cl	RORgamma inh 11µM, VP16 counter inconclusive, TDP1 cell CPT inconclusive
N=c1sccn1CC(=O)N1N=C(c2ccc(Cl)cc2)CC1c1ccco1 (stereo not drawn)	DT40 TDP1 no CPT 23.1µM, TDP1 cell CPT inconclusive
CCN(CC)Cc1ccc(CNC(=O)/C=C/c2cccs2)cc1	none (no result: RORgamma inh, DT40 TDP1 no CPT, IL1B secr inh, VP16 counter, TDP1 cell CPT)
CCCS(=O)(=O)c1nnnn1-c1cccc(OC)c1	RORgamma inh 1.8µM, DT40 TDP1 no CPT 5.2µM, IL1B secr inh -67, VP16 counter 4.5µM, TDP1 cell CPT 3.7µM
O=C(Cc1c(Cl)cccc1Cl)Nc1ccncc1Cl	DT40 TDP1 no CPT inconclusive, TDP1 cell CPT inconclusive
COc1ccc([C@H]2CC(=O)C=C(c3ccnc4ccc(Cl)cc34)C2)cc1	DT40 TDP1 no CPT 9.2µM, TDP1 cell CPT 8.2µM (no result: RORgamma inh, VP16 counter)
Clc1ccc(CNCc2ccccc2Cn2cncn2)c(Cl)c1	none (no result: RORgamma inh, DT40 TDP1 no CPT, IL1B secr inh, VP16 counter, TDP1 cell CPT)
O=C1CCCC2=C1C(c1ccc(O)c(Br)c1)C1=C(CCCC1=O)N2c1ccccc1	DT40 TDP1 no CPT 23µM, TDP1 cell CPT inconclusive
Cn1c(=O)c2c(ncn2CC(=O)N2N=C(c3ccc(Cl)cc3)CC2c2ccco2)n(C)c1=O (stereo not drawn)	none (no result: RORgamma inh, DT40 TDP1 no CPT, IL1B secr inh, VP16 counter, TDP1 cell CPT)
CCC(=O)Oc1c(C(=O)CC)cc2c(C)cc(=O)oc2c1C	DT40 TDP1 no CPT inconclusive, IL1B secr inh -64.6, TDP1 cell CPT inconclusive
O=C(Cn1nc(-c2cccs2)c2ccccc2c1=O)Nc1ccccc1	none (no result: RORgamma inh, DT40 TDP1 no CPT, IL1B secr inh, VP16 counter, TDP1 cell CPT)
Cc1ccc2c(c1)C(C)(C)C1(/C=C/c3cccc(Cl)c3)NC(=O)CN21 (stereo not drawn)	none (no result: RORgamma inh, DT40 TDP1 no CPT, IL1B secr inh, VP16 counter, TDP1 cell CPT)
O=C(NCc1cccnc1-n1cccn1)c1ccc(-c2ccc(Cl)cc2)s1	none (no result: RORgamma inh, DT40 TDP1 no CPT, IL1B secr inh, VP16 counter, TDP1 cell CPT)
O=C(CS)Nc1ccc2ccccc2c1	DT40 TDP1 no CPT 4.1µM, IL1B secr inh -95, TDP1 cell CPT 2.9µM
